In assay [1] the test system is DLD1. The experiment in a line: cell viability (CellTiter-Glo) relative to plate median (fraction of plate median); higher = more viable cells. To be noted: 5 µM; treatment time 24 h; reporter: 7TFP. In a few lines:
(§1)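 After seeding in 384-well plates, colorectal cancer cell lines carrying stable lentiviral TCF/Wnt firefly luciferase reporters (7TFP or TCF4/Wnt) were left 24 h. Library compounds were then added at a final 5 µM for 24 h. A Tecan F500 reader measured firefly luciferase or CellTiterGlo luminescence on parallel plates, with each well normalised to the plate median by webcellHTS2 (additive, no log transformation), and two independent replicates averaged.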

For a further assay, the system named is HCT116. Described as above. To be noted: 5 µM; treatment time 24 h; reporter: TCF4/Wnt. In short, it runs like this: as §1
For assay [2], the system named is SW480. Described as above. Particulars: 5 µM; treatment time 24 h; reporter: 7TFP. In short, it runs like this:
as §1

For assay [3], the system named is DLD1. In words: TCF/Wnt firefly luciferase reporter signal relative to plate median (fraction of plate median); higher = higher Wnt reporter signal. To be noted: 5 µM; treatment time 24 h; reporter: 7TFP. In a few lines:
as §1

The subject of assay [4] is SW480. The description is as above. Particulars: 5 µM; treatment time 24 h; reporter: 7TFP. In short, it runs like this:
as §1

Structures are written as SMILES. ± gives the standard deviation of the averaged measurements.

Turning to `O=C1OC2(c3ccc(O)cc3Oc3cc(O)ccc32)c2ccccc21`, the cell viability in the assay on DLD1 [1] was found to be 1.01 ± 0.047; in the assay on HCT116, 0.9885 ± 0.0064; in the assay with SW480 [2] it was 1 ± 0.011. Also, the results for the “TCF/Wnt firefly luciferase reporter signal” value with DLD1 [3] and in the assay on SW480 [4] were 1.11 ± 0.085 and 1.07 ± 0.028, respectively.
Turning to `Cc1ncc([N+](=O)[O-])n1CCO`, the cell viability in the assay on DLD1 [1] came out at 1.08 ± 0.064; in the assay on HCT116, 1.06 ± 0.071; in the assay with SW480 [2] it was 1.02 ± 0.014. The “TCF/Wnt firefly luciferase reporter signal” value in the assay on DLD1 [3] is 1.06 ± 0.042; in the assay with SW480 [4], 0.964 ± 0.11.
As for `Cc1oc(=O)c2c(O)cccc2c1CO` [8-Hydroxy-4-hydroxymethyl-3-methyl-isocumarin], the values for the cell viability with DLD1 [1], with HCT116 and with SW480 [2] were 0.926 ± 0.032, 0.925 ± 0.027 and 0.98 ± 0.021, respectively. Further, the “TCF/Wnt firefly luciferase reporter signal” value in the assay with DLD1 [3] was found to be 1.01 ± 0.13; in the assay on SW480 [4] it was 0.993 ± 0.0099.
For `NS(=O)(=O)c1cc2c(cc1Cl)N=CNS2(=O)=O`, in that order: 0.965 ± 0.093, 0.973 ± 0.081, 0.891 ± 0.018, 0.828 ± 0.18 and 0.984 ± 0.011.
For `COc1ccc(C(=O)Oc2ccc(/C=N/NC(N)=O)cc2)cc1` [Anthramycin derivative (C16H15N3O4)], in that order: 1.2 ± 0.2, 0.991 ± 0.07, 1.02 ± 0.071, 0.938 ± 0.12 and 1.05 ± 0.028.
In the same order, the values of `COc1cc(C(=O)NCCCCCC(=O)O)cc(OC)c1OC` are 0.981 ± 0.015, 0.921 ± 0.044, 1.01 ± 0.014, 0.865 ± 0.023 and 0.902 ± 0.046.
In the case of `C=C1C(N)CC2CC1C2(C)C` (stereo not drawn) [3-AMINO-beta-PINENE], the cell viability in the assay on DLD1 [1] was 0.974 ± 0.093; with HCT116, 0.9965 ± 0.005; in the assay with SW480 [2], 0.918 ± 0.024. In addition, the “TCF/Wnt firefly luciferase reporter signal” value with DLD1 [3] stood at 0.893 ± 0.0071; in the assay on SW480 [4], 0.888 ± 0.016.
In the same order, the values of `COc1ccc2c(c1)[C@@]1(C)CCC(=O)C[C@H]1CC2` [5beta-12-METHOXY-4,4-BISNOR-8,11,13-PODOCARPATRIEN-3-ONE] are 0.9975 ± 0.0035, 1.07 ± 0.071, 1.01 ± 0.037, 1.18 ± 0.2 and 1.05 ± 0.057.
For `COc1cc(-c2coc3cc(OC)c(OC)c(OC)c3c2=O)cc(OC)c1OC`, in that order: 1.04 ± 0.08, 1.18 ± 0.14, 1.07 ± 0.064, 1.05 ± 0.1 and 1.1 ± 0.028.
For `CC=CC1=C(C(=O)O)N2C(=O)[C@@H](NC(=O)[C@H](N)c3ccc(O)cc3)[C@H]2SC1`, in that order: 0.992 ± 0.012, 1.03 ± 0.06, 0.983 ± 0.039, 1.09 ± 0.099 and 1.17 ± 0.064.
For the molecule `CCOC(=O)NNc1nncc2ccccc12`, the cell viability was determined as 0.981 ± 0.07 in the assay with DLD1 [1], 1.01 ± 0.014 in the assay on HCT116 and 0.981 ± 0.056 in the assay with SW480 [2]. The “TCF/Wnt firefly luciferase reporter signal” value is 0.85 ± 0.045 in the assay on DLD1 [3] and 0.784 ± 0.069 with SW480 [4].
`COc1ccc(CCC(=O)c2c(O)cc(O[C@@H]3O[C@H](CO)[C@@H](O)[C@H](O)[C@H]3O[C@@H]3O[C@@H](C)[C@H](O)[C@@H](O)[C@H]3O)cc2O)cc1O`: the cell viability in the assay with DLD1 [1] was found to be 0.96 ± 0.085; in the assay with HCT116 it was 1.01 ± 0.024; in the assay on SW480 [2] it was 0.975 ± 0.036. Besides, the figures for the “TCF/Wnt firefly luciferase reporter signal” value with DLD1 [3] and in the assay with SW480 [4] were 0.945 ± 0.079 and 1.04 ± 0.028, respectively.
On to `O=C(O)/C=C/c1ccccc1`, for which the cell viability came to 1.09 ± 0.17 with DLD1 [1], 1.08 ± 0.092 with HCT116 and 1.09 ± 0.035 in the assay with SW480 [2]. Also, the “TCF/Wnt firefly luciferase reporter signal” value turned out to be 0.928 ± 0.086 in the assay on DLD1 [3] and 1.05 ± 0.035 with SW480 [4].
For `CO/N=C(\C(=O)N[C@@H]1C(=O)N2C(C(=O)O)=C(CSc3nc(=O)c(O)nn3C)CS[C@H]12)c1csc(N)n1`, in that order: 1.06 ± 0.071, 1.06 ± 0.071, 0.98 ± 0.071, 1.1 ± 0.14 and 0.96 ± 0.057.
For the molecule `Nc1ccc(C(=O)O)cc1`, the figures for the cell viability in the assay with DLD1 [1], in the assay with HCT116 and in the assay on SW480 [2] were 0.9785 ± 0.00071, 0.996 ± 0.034 and 0.974 ± 0.013, respectively. In addition, the “TCF/Wnt firefly luciferase reporter signal” value with DLD1 [3] was determined as 1.03 ± 0.035; in the assay with SW480 [4], 0.965 ± 0.12.
For `CN(C)c1ccc2nc3ccc(=[N+](C)C)cc-3sc2c1`, in that order: 1 ± 0.052, 0.878 ± 0.021, 1.16 ± 0.071, 1.06 ± 0.078 and 1.11 ± 0.021.
Take `CC[C@H]1OC(=O)C[C@@H](O)[C@H](C)[C@@H](O[C@@H]2O[C@H](C)[C@@H](O)[C@H](N(C)C)[C@H]2O)[C@@H](CCN2C[C@H](C)C[C@H](C)C2)C[C@@H](C)C(=O)/C=C/C(C)=C/[C@@H]1CO[C@@H]1O[C@H](C)[C@@H](O)[C@@H](OC)[C@H]1OC`: the cell viability worked out at 0.981 ± 0.041 in the assay on DLD1 [1], 1.1 ± 0.05 in the assay on HCT116 and 0.972 ± 0.021 in the assay on SW480 [2]. Besides, the entries for the “TCF/Wnt firefly luciferase reporter signal” value in the assay with DLD1 [3] and in the assay with SW480 [4] were 1.02 ± 0.077 and 1.09 ± 0.064, respectively.
As for `O=C(Oc1cc(O)cc2c1C[C@@H](OC(=O)c1cc(O)c(O)c(O)c1)[C@@H](c1cc(O)c(O)c(O)c1)O2)c1cc(O)c(O)c(O)c1`, the cell viability in the assay with DLD1 [1] was 1.06 ± 0.028; in the assay on HCT116, 1.1 ± 0.12; in the assay on SW480 [2], 1.04 ± 0.021. In addition, the “TCF/Wnt firefly luciferase reporter signal” value was found to be 0.89 ± 0.0071 in the assay with DLD1 [3] and 0.951 ± 0.048 with SW480 [4].
In the case of `CN(C)CCCC1(c2ccc(F)cc2)OCc2cc(C#N)ccc21` (stereo not given), the results for the cell viability in the assay on DLD1 [1], in the assay with HCT116 and with SW480 [2] were 1.02 ± 0.044, 1.01 ± 0.061 and 0.996 ± 0.048, respectively. For the same molecule, the “TCF/Wnt firefly luciferase reporter signal” value with DLD1 [3] turned out to be 0.964 ± 0.0014; with SW480 [4] it was 1.01 ± 0.1.
In the same order, the values of `CNCc1ccccc1` are 1.03 ± 0.014, 1.125 ± 0.0071, 1.03 ± 0.021, 1.03 ± 0.067 and 1.045 ± 0.0071.
For the molecule `CC(=O)[C@H]1CC[C@H]2[C@@H]3CCC4=CC(=O)CC[C@]4(C)[C@H]3CC[C@]12C`, the cell viability in the assay on DLD1 [1] was 1.01 ± 0.078; with HCT116 it was 1.02 ± 0.12; in the assay on SW480 [2], 0.992 ± 0.025. The “TCF/Wnt firefly luciferase reporter signal” value in the assay on DLD1 [3] came out at 0.979 ± 0.03; in the assay with SW480 [4] it was 1.04 ± 0.028.
In the same order, the values of `Cc1ccccc1C(OCCN(C)C)c1ccccc1` (stereo not given) are 1.07 ± 0.13, 0.894 ± 0.15, 1.01 ± 0.039, 1.085 ± 0.0071 and 1.12 ± 0.085.
In the same order, the values of `CCOC(=O)c1c(C)cc(O)c(C=O)c1O` are 0.945 ± 0.05, 1.08 ± 0.014, 0.9445 ± 0.005, 0.865 ± 0.11 and 0.861 ± 0.11.
Regarding `CC(=O)c1c(O)cc(O)cc1O`, the cell viability with DLD1 [1] turned out to be 1.02 ± 0.035; in the assay on HCT116, 1.03 ± 0.035; in the assay with SW480 [2], 1.04 ± 0.068. For the same molecule, the “TCF/Wnt firefly luciferase reporter signal” value in the assay on DLD1 [3] amounted to 1.08 ± 0.042; in the assay with SW480 [4], 0.938 ± 0.033.
As for `CC1(C)C(=O)CC[C@@]2(C)C1C[C@@H](O)[C@@]1(C)C3=CC(=O)O[C@@H](c4ccoc4)[C@]3(C)CCC21` (stereo not given in full), the cell viability in the assay on DLD1 [1] amounted to 0.9595 ± 0.0035; in the assay on HCT116 it was 1.06; in the assay with SW480 [2], 0.969 ± 0.027. In addition, the “TCF/Wnt firefly luciferase reporter signal” value came to 0.937 ± 0.028 in the assay on DLD1 [3] and 0.967 ± 0.013 in the assay on SW480 [4].
In the same order, the values of `COc1ccccc1N1CCN(CCCNc2cc(=O)n(C)c(=O)n2C)CC1` are 0.938 ± 0.037, 0.885 ± 0.018, 0.93 ± 0.025, 1.03 ± 0.05 and 0.953 ± 0.081.
For `COC(=O)C[C@H]1C(C)(C)[C@@H](O)[C@@H]2CC3=C4C=C(OC)O[C@@H](c5ccoc5)[C@]4(C)CCC3[C@@]1(C)C2=O` (stereo partly drawn) [3-DEOXO-3beta-HYDROXYMEXICANOLIDE 16-ENOL ETHER], in that order: 0.931 ± 0.11, 0.91 ± 0.036, 0.919 ± 0.018, 0.946 ± 0.07 and 0.921 ± 0.064.
For `Cc1cccc(C)c1NC(=O)C1CCCCN1C` (stereo not given), in that order: 1 ± 0.078, 0.959 ± 0.1, 0.971 ± 0.035, 1.05 ± 0.035 and 1.04 ± 0.12.
Regarding `CCCC(=O)Nc1ncnc2c1ncn2[C@@H]1O[C@@H]2COP(=O)(O)O[C@H]2[C@H]1OC(=O)CCC`, the cell viability in the assay on DLD1 [1] is 0.945 ± 0.055; in the assay with HCT116, 0.957 ± 0.026; with SW480 [2] it was 0.987 ± 0.0071. The “TCF/Wnt firefly luciferase reporter signal” value in the assay with DLD1 [3] was determined as 1.11 ± 0.17; in the assay with SW480 [4], 1.09 ± 0.014.

These data come from the supplement of paper PMC6522484.
